For this assay, the target named is AMP-activated protein kinase, AMPK (Homo sapiens) (UniProt P54646+O43741+P54619+Q9UGJ0+Q9Y478+Q13131+Q9UGI9). The assay can be described thus: AMP-dependent Kinase enzyme assay. An in vitro enzyme assay that detects ADP turnover that is directly proportional to AMPK activity. This uses naive AMPK that is activated during the assay with MK-8722. It counts as functional. Set-up: scale not given: direction of the effect not stated beside the values. As to conditions: 30 µM.
As to `Cc1cc(NC(=O)C(C)NCCn2cccn2)no1` (centres undefined), the Percent Effect was -0.416%.

For the compound `COc1ncnc(N)c1CNCc1ccccc1-n1cccn1`, the Percent Effect was -8.85%.

`Cc1cc(CNCC2(O)CCOCC2)ccc1Br`: the Percent Effect was -7.22%.

In the case of `O=C(Nc1ccccn1)NC1CCN(c2ccccc2OC(F)F)C1` (centres undefined), the Percent Effect is -0.894%.

Take `COCCCS(=O)(=O)N1CCN(Cc2cccn2C)CC1`: the Percent Effect worked out at 2.25%.

As for `Cc1noc(C)c1-c1cccc(C2CCN(S(=O)(=O)N(C)C)CC2)n1`, the Percent Effect came out at 5.6%.

Consider `Cc1n[nH]c(C)c1NC(=O)NCc1cc[nH]n1`, for which the Percent Effect is -7.26%.

In the case of `CCCc1nnc(N2CCC(N3CCCC3)CC2)o1`, the Percent Effect was -4.2%.

`Cc1noc(C)c1C(=O)N(C)C(C)c1ccncc1` (centres undefined): the Percent Effect was -0.736%.

In the case of `Cc1ccc(O)c(CN2CCCCC2CCN2CCOCC2)c1` (centres undefined), the Percent Effect is 8.46%.

Take `Cc1cccc(C(C(=O)NC(C)(C)CN2CCOCC2)N(C)C)c1` (centres undefined): the Percent Effect was -14.1%.

With `Cc1ncsc1CCN(C)C(=O)c1ccc(CN2CCCCC2)cc1`, the Percent Effect was found to be 5.27%.

In the case of `Cc1c(C(=O)N2CCC3(CCCNC3=O)C2)sc2nc[nH]c(=O)c12` (centres undefined), the Percent Effect came out at 13.6%.

Take `CN1C(=O)[C@H]2CC[C@@H]1CN(C(=O)Nc1cccc3ccccc13)C2`: the Percent Effect was -18.9%.

On to `Cc1cc(C)c2[nH]c(C(=O)NCCN3CCNC3=O)c(C)c2c1`, for which the Percent Effect was 11.1%.

As for `COc1ccc(Br)c(NC(=O)NCc2cnn(C)c2)c1`, the Percent Effect was -1.99%.

For the compound `FC(F)(F)c1nc(NC2CCc3ncnn3C2)c2ccccc2n1` (centres undefined), the Percent Effect is -0.0839%.

With `CCC[C@@H]1CN(Cc2cnc3c(S(C)(=O)=O)cnn3c2)C[C@H]1N(C)C`, the Percent Effect was -10.1%.

Regarding `Cc1ccccc1S(=O)(=O)N[C@@H]1CC[C@@H](N2CCNC(=O)C2)[C@@H]1O`, the Percent Effect came out at 5.3%.
